Rows were chosen to be rich in hits. Some 1.7% of all compounds tested hit in one or more screens of this group.
IkB sig inh – suppresses IkB signaling in ABC-DLBCL reporter cells | ABC-DLBCL IkBa-CBG/CBR dual luciferase ratio, 4 h; response scale: scaled: untreated 0%, proteasome inhibitor 100% | Potency, µM (series often up to 57.1 µM), for the others: at the top dose IkBa stabilization activation | 110,000 compounds, 0.04% hits | AID 445; active = well fitted curve in the direction sought with a large enough effect in the signal ratio, not every such curve was filed as active; inconclusive = small, poorly fitted or top-dose-only effect, or a change in a side signal; the % refers to the signal ratio;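 also: the direction sought is a rising ratio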
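Luminescence ratio of IκBα-fused green versus native red beetle luciferase in OCI-Ly3 cells, 4 h post-doxycycline with compound; red signal alone, scaled from basal (0%) to zero light (-100%), flagged nonspecific or cytotoxic effects.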
Peg3 imprint – induces erasure of genomic imprints in mouse ES cells; mouse ES Peg3-LacZ reporter, beta-gal luminescence, 40 h; Potency, µM (doses to about 60.7 µM), for the others: top-dose activity change, positive = activation, usual class: activators; AID 1948; 110,000 compounds, 0.02% hits
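Each well holds 300 Peg3LacZ-Neo (maternal) female ES cells incubated 40 h at 37C, 5% CO2. LacZ is measured by BetaGlo luminescence, with AC50 and maximum efficacy derived from dose-response curves.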
p53ts 32C kill – kills p53ts cells at the permissive temperature. AID 924. H1299-p53A138V at 32C, ATP luminescence viability, 24 h. Potency, µM (doses to about 46.1 µM), inactives show at the highest dose activity change, negative = cytotoxicity, actives largely listed as cytotoxic. 130,000 compounds, 0.93% hits;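 also: 0% = DMSO and -100% = full killing by reference compound; nearly all actives have a fitted effect of over 55% in size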
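H1299-p53 A138V cells (temperature-sensitive p53) exposed 24 h to up to 46 uM compound at 32C, where p53 is wild-type in conformation. Viability read as ATP luminescence and normalised to DMSO and 100 uM tamoxifen. AC50 fitted with the Hill equation.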
p53ts 39C tox – cytotoxicity in p53ts cells at nonpermissive temperature | H1299-p53A138V viability at 39C, ATP luminescence, 24 h | Potency, µM (top dose mostly 46.1 µM), for inactives: at the highest dose activity change, negative = cell killing, hits mostly cytotoxic | 130,000 compounds, 1.5% hits | AID 902; also: % is scaled to controls: 0 for no effect and ±100 for the full control effect; nearly all actives have a fitted effect of over 55% in size
The depositor's hits bear a star; ? = inconclusive; nt = no result given; ! = not confirmed by another sample; [ ] = another dose, or the depositor's remark. Unless noted, calls follow the shape of the dose curve; as a rule, active = well fitted curve in the direction sought with a large enough effect; inconclusive = small, poorly fitted or top-dose-only effect, or another doubt; inactive = no such curve, though single readings can be large; an effect the other way counts as inactive or inconclusive. Potency is read from the fitted curve at half-maximal effect.

SMILES | IkB sig inh | Peg3 imprint | p53ts 32C kill | p53ts 39C tox
O=C(Nc1ccc2nc(-c3cccs3)[nH]c2c1)c1ccco1 | 2% | -24% | ? | 13µM*
O=C(CC1(O)C(=O)N(Cc2ccccc2)c2ccc(Br)cc21)c1ccccc1 (stereo unspecified) | ? | -4%[10.9 µM] | ? | 16µM*
Cc1ccc(-c2noc(-c3ccccc3Br)n2)cc1 | 7% | -50% | 13µM* | 10µM*
CN1CCN(CCCN2c3ccccc3Sc3ccc(Cl)cc32)CC1 | 0%[25.6 µM] | -24% | 16µM*! | 20µM*
O=C1C(Cl)=C(NC2CCc3ccccc32)C(=O)c2ncccc21 (stereo unspecified) | nt | -86% | 2.5µM* | 6.3µM*
Cc1nn(-c2nc3ccccc3s2)c(C)c1Oc1ccccc1O | ? | -19% | 13µM* | ?
Cc1ccc(NC(=O)Cn2c(=O)n(Cc3ccccc3)c(=O)c3c(C)c(C)sc32)c(C)c1 | 1% | -16%[10.9 µM] | 11% | 15%
Cc1ccccc1-c1ncnn1-c1sc2c(c1C#N)CCCCC2 | ? | -15%[10.9 µM] | ? | 13µM*
O=S(=O)(c1cccc(C(F)(F)F)c1)n1c(/C=C/c2ccccc2)nc2ccccc21 | -1% | -29%[10.9 µM] | 13µM* | 13µM*
COc1cc(OC)cc(C(=O)Nc2ccc3c(c2)OCCO3)c1 | ? | -79%[10.9 µM] | 13µM* | 4µM*
Cc1ccc(C(=O)/C=C/c2cn(CC(O)CN3CCCCCC3)c3ccccc23)cc1 (stereo unspecified) | ? | ? | ? | 13µM*
Cc1ccc(-n2ncc3c(N(C)C)ncnc32)cc1Cl | -2% | -28%[10.9 µM] | ? | 7.9µM*
CN(C)c1ccc(C(CNS(=O)(=O)c2ccc(F)cc2)N2CCc3ccccc32)cc1 (stereo unspecified) | ? | -9%[10.9 µM] | 4% | 3%
Nc1ccc2nc(-c3ccc(Cl)cc3)[nH]c2c1 | ? | -79% | 13µM* | 10µM*
COc1cc(Cl)c(C)cc1NC(=O)Cn1ncc2c1-c1cc(C)ccc1OC2 | -4% | -9%[10.9 µM] | -3% | 13µM*
O=C(O)c1ccc(Cl)c(S(=O)(=O)Nc2ccccc2)c1 | nt | nt | 4% | -3%
NC(=O)c1ccccc1N/C=C/C(=O)c1cccs1 | nt | nt | 11µM* | ?
COc1ccc2c(c1OC)C(=O)N(c1cccc(C(F)(F)F)c1)C2 | 0% | -20% | ? | ?
CCOc1ccc(C(=O)Nc2onc3c2CCCC3)cc1 | 3% | -40%[10.9 µM] | 6.3µM* | 16µM*
O=C(Cn1c(=O)n(Cc2ccc(C(=O)NCc3ccccc3Cl)cc2)c(=O)c2ccccc21)Nc1ccc(F)cc1 | ? | -13%[10.9 µM] | 6% | 7%
O=C(COc1ccccc1Cl)Nc1ccc(Cl)cn1 | -2% | -51% | 13µM* | 16µM*
N#Cc1cccc(-c2nc(NCc3ccccc3)c3ccccc3n2)c1 | 0%[11.4 µM] | -17% | 0% | -14%
Cn1c(/C(C#N)=C/c2ccccc2Br)nc2ccccc21 | ? | -14%[10.9 µM] | 10µM* | ?
Cc1cccc(NC(c2cccc(Cl)c2)c2ccc3cccnc3c2O)n1 (stereo unspecified) | ? | -30%[10.9 µM] | -24% | 13µM*
CCCC(=O)Nc1ccc(-c2nc3cc(C)c(C)cc3o2)cc1 | 0% | -18% | -6% | 6%
SMILES | IkB sig inh | Peg3 imprint | p53ts 32C kill | p53ts 39C tox
COc1cccc(NC(=O)c2cnc(SCC(=O)N3CCOCC3)n(C)c2=O)c1 | ? | -80%[10.9 µM] | 10% | 13µM*
COc1ccccc1NC(=O)CSc1nnc(-c2ccc(C)cc2)o1 | ? | -90% | 7.9µM* | 6.3µM*
CC(=O)Nc1ccc2nc(-c3ccccn3)[nH]c2c1 | 1% | -78% | 4µM* | 6.3µM*
O=C(Nc1ccc(NC(=O)C2CCCCC2)cn1)c1ccco1 | 0% | -65% | 4µM* | 5µM*
Cc1ccc2nc(-c3ccc(N)cc3)sc2c1S(=O)(=O)O | 2% | -89% | -8%[1.84 µM] | 16µM*
CC(=O)Oc1ccc(/C=C\C(=O)C[C@@H]2O[C@@H](Oc3cc(OC(C)=O)c4c(c3)O[C@@H](c3ccc(OC(C)=O)cc3)CC4=O)[C@H](OC(C)=O)[C@H](OC(C)=O)[C@@H]2OC(C)=O)cc1 | -1%[11.4 µM] | nt | nt | nt
CCC1(C)CC(=O)c2c(ccc3oc(C(=O)NCc4ccccc4)c(C)c23)O1 (stereo unspecified) | ? | 12%[10.9 µM] | -15% | -18%
Cc1ccc(C)c(N2CCN(C(=O)C3CCN(C(=O)c4cc5sccc5n4C)CC3)CC2)c1 | ? | -17%[10.9 µM] | 28% | -26%
Cc1cccc(CS(=O)(=O)c2ncc(Cl)c(C(=O)Nc3nnc(C(C)C)s3)n2)c1 | 4% | -23%[10.9 µM] | 16µM* | 5µM*
O=C(NCc1cccc(Br)c1)C1CCCCN1S(=O)(=O)c1ccc(F)cc1 (stereo unspecified) | ? | -4%[10.9 µM] | 4% | -4%
Cc1ccc(N2CCN(C(=O)c3c(C)oc4ncnc(N5CCCCC5)c34)CC2)c(C)c1 | ? | 15%[10.9 µM] | 15% | 20µM*
O=C(Nc1ccc2c(c1)nc1n2CCN(C2CCCCC2)C1)c1ccco1 | 0% | -9% | 0% | 2%
COc1ccc(CN2COc3ccc4c(-c5ccccc5)cc(=O)oc4c3C2)cc1OC | 0% | -14%[10.9 µM] | 12% | -1%
CCCCC(=O)Nc1ccc2c(c1)nc1n2CCSC1 | -3% | -15% | ? | ?
CCCCc1ccc(-c2ccc(Br)cc2)nc1 | nt | nt | 4% | 37%
Cc1ccc(SCc2cn3c(C)csc3n2)cc1 | ? | -76% | ? | 13µM*
CCOc1ccc(CNC(=O)CN2N=C(c3ccccc3)CCC2=O)cc1OC | 0% | -6%[10.9 µM] | -2% | -15%
Cc1ccc(Cn2c(SCC(=O)NCc3ccccc3Cl)nc3ccsc3c2=O)cc1 | 0% | 16%[10.9 µM] | 7% | 10µM*
Cc1ccc2c(c1)c(=O)c(C(=O)c1ccncc1)cn2CC(=O)Nc1ccccc1Cl | 2% | -12%[10.9 µM] | 2% | -9%
C=C1CC[C@@H]2[C@](C)(CC[C@@H](O)[C@]2(C)CO)[C@@H]1C/C=C1/C(=O)OC[C@H]1O | 10%[11.4 µM] | nt | nt | nt
O=C(Nc1nsc(-c2ccccc2)n1)c1cccs1 | ? | -76% | 4µM* | 5µM*
Cc1csc2nc(-c3cccc(NC(=O)c4ccccc4Cl)c3)cn12 | -1% | -2%[10.9 µM] | -21% | ?
COCCNC(=O)c1ccc(-c2nc(CN3CCc4ccccc43)c(C)o2)cc1 | -3% | -3%[10.9 µM] | -8% | -9%
O=C(Nc1ccc2c(c1)OCCO2)NC1CCCCC1 | ? | -61% | 7.9µM* | 10µM*
CC(=O)Nc1ccc2nc3c(=O)n(C)c(=O)n(C)c3nc2c1C | 0% | 4%[10.9 µM] | 4% | 4%
SMILES | IkB sig inh | Peg3 imprint | p53ts 32C kill | p53ts 39C tox
CCc1ccc(S(=O)(=O)c2cn(Cc3ccc(OC)cc3)c3cc(OC)c(OC)cc3c2=O)cc1 | ? | -5%[10.9 µM] | 5% | 5%
COc1ccc2c(=O)c(-c3ccccc3)coc2c1 | nt | -59% | ? | 5µM*
CCCCCc1nn2cc(-c3ccccc3)nc2s1 | ? | -40%[10.9 µM] | ? | 10µM*
Cc1cc(C)cc(OCCSc2nc(-c3ccc(C(C)(C)C)cc3)nc3cc(=O)[nH]n23)c1 | 5% | -6%[10.9 µM] | ? | ?
COCCn1c(C)cc(C(=O)COC(=O)c2n[nH]c3ccccc23)c1C | ? | -87% | 1µM* | 2µM*
CN=c1scc(C)n1/N=C/c1ccc(O)cc1O | ? | -81% | 5µM* | 5µM*

From PubChem
